According to PubChem BioAssay (EPA / NIEHS):
Several values for one entry are separate records, joined by “and”; a condition that tells them apart may be missing. Equal values may be shown once. Results filed as inconclusive are left out. Some compounds were tested as several samples or in several runs, with calls that do not always agree. Activity calls are given as the source filed them. Rule for the calls: active = hit-call score of the fitted dose curve at least 0.9, where 1 is the maximum; inconclusive = response in the unintended direction; inactive = score below 0.9.

Tests used:
[1] = target: frog Thyroid hormone Receptor alpha (TRa), thra-a (gene 397942) (UniProt P15204); experiment: ATG_frTRa_XSP1: Attagene TRANS-FACTORIAL Multi-Species (XSP1) HepG2 Assay for frog Thyroid hormone Receptor alpha (TRa) (AID 2283804)
How it was run: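 Reporter transcript induction, measured by RT-PCR with 6-FAM labelling and capillary electrophoresis, 24 hr after dosing transiently transfected HepG2 cells expressing a frog TRa-GAL4 fusion; medium contained 3 nM 6-alpha-fluorotestosterone; increase over DMSO scored.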

[2] = target: human Thyroid hormone Receptor alpha (TRa), THRA (gene 7067) (UniProt P10827); experiment: ATG_hTRa_XSP1: Attagene TRANS-FACTORIAL Multi-Species (XSP1) HepG2 Assay for human Thyroid hormone Receptor alpha (TRa) (AID 2283805)
How it was run: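 Reporter transcripts from the human TRa-Gal4 TRANS unit quantified by RT-PCR, fluorescent labeling and capillary electrophoresis after 24 hours of chemical exposure in transfected HepG2 cells; medium contains 3 nM 6-alpha-fluorotestosterone. Positive direction fit against DMSO.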

[3] = tested on: turtle Thyroid Hormone Receptor, alpha (TRa), gene 101949057; experiment: ATG_trTRa_XSP1: Attagene TRANS-FACTORIAL Multi-Species (XSP1) HepG2 Assay for turtle Thyroid Hormone Receptor, alpha (TRa) (AID 2283806)
How it was run: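 After 24 h chemical exposure, reporter transcripts were measured by RT-PCR with fluorescent primer extension, HpaI digestion and capillary electrophoresis. Cells were transiently transfected HepG2 expressing exogenous NR-Gal4 chimeras; medium contained 3 nM 6-alpha-fluorotestosterone; fitted upward relative to DMSO.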

[4] = target: zebrafish Thyroid Hormone Receptor alpha (TRa), thraa (gene 30670) (UniProt Q98867); experiment: ATG_zfTRa_XSP1: Attagene TRANS-FACTORIAL Multi-Species (XSP1) HepG2 Assay for zebrafish Thyroid Hormone Receptor alpha (TRa) (AID 2283807)
How it was run: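 Reporter transcripts driven by a chimeric zebrafish TRa–Gal4 protein were measured by RT-PCR with fluorescent labelling and capillary electrophoresis. These came from transiently transfected HepG2 cells after 24 h chemical exposure, with 3 nM 6-alpha-fluorotestosterone added; baseline was DMSO.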

[5] = target: human Thyroid hormone Receptor beta (TRb), THRB (gene 7068) (UniProt P10828); experiment: ATG_hTRb_XSP1: Attagene TRANS-FACTORIAL Multi-Species (XSP1) HepG2 Assay for human Thyroid hormone Receptor beta (TRb) (AID 2283808)
How it was run: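 Readout is reporter mRNA induction measured by RT-PCR, fluorescent labelling and capillary electrophoresis, fitted upward relative to DMSO. Transiently transfected human HepG2 cells expressing NR-Gal4 chimeras were dosed for 24 h, medium containing 3 nM 6-alpha-fluorotestosterone.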

[6] = target: zebrafish Thyroid Hormone Receptor beta (TRb), thrb (gene 30607) (UniProt Q9PVE4); experiment: ATG_zfTRb_XSP1: Attagene TRANS-FACTORIAL Multi-Species (XSP1) HepG2 Assay for zebrafish Thyroid Hormone Receptor beta (TRb) (AID 2283809)
How it was run: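 HepG2 cells transiently transfected with multiplexed GAL4-UAS reporter units expressing chimeric zebrafish TRb–Gal4. Dosed 24 h with 3 nM 6-alpha-fluorotestosterone present; reporter mRNA measured by RT-PCR, HpaI digestion and capillary electrophoresis; gain of signal versus DMSO.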

[7] = ATG_XTT_Cytotoxicity_XSP1: Cytotoxicity Assessment in the Attagene TRANS-FACTORIAL Multi-Species (XSP1) HepG2 Assay (AID 2283810)
How it was run: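 XTT viability readout taken at 24 hours post-dosing in HepG2 liver cells co-treated with 3 nM 6-alpha-fluorotestosterone. Signal loss relative to DMSO controls reflects cytotoxicity.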

[8] = tested on: turtle Estrogen Receptor (ERa), gene 101933533; experiment: ATG_trERa_XSP2: Attagene TRANS-FACTORIAL Multi-Species (XSP2) HepG2 Assay for turtle Estrogen Receptor (ERa) (AID 2283812);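 note: actives raise reporter signal above DMSO so AC50 reflects agonist activity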
How it was run: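 Readout is reporter mRNA quantified by RT-PCR with capillary electrophoresis after 24 h compound exposure, increase relative to DMSO. Uses transiently transfected human HepG2 liver cells carrying a chimeric turtle ERa-Gal4 receptor driving GAL4-UAS reporters.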

[9] = target: Estrogen receptor beta (Homo sapiens) (UniProt Q92731); experiment: ATG_hERb_XSP2: Attagene TRANS-FACTORIAL Multi-Species (XSP2) HepG2 Assay for human Estrogen Receptor (ERb) (AID 2283813);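 note: actives raise reporter mRNA above DMSO so AC50 reflects agonist induction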
How it was run: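 Transient TRANS reporter system in HepG2: after 24 h of chemical, RNA is reverse-transcribed, reporter cDNA amplified, FAM-labelled and sized by capillary electrophoresis. Induction of the human ERb-Gal4 reporter is measured relative to DMSO.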

[10] = target: GAL4 Transcription Factor (Internal Marker), GAL4 (gene 855828) (UniProt P04386); experiment: ATG_GAL4_XSP2: Attagene TRANS-FACTORIAL Multi-Species (XSP2) HepG2 Assay for GAL4 Transcription Factor (Internal Marker) (AID 2283814);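 note: GAL4 reporter mRNA background control in MRTU transfected cells not a receptor target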
How it was run: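 Background-control readout: gain-of-signal fitted against DMSO. After 24 h exposure of transfected HepG2 (MRTU, GAL4-UAS reporters; 3 nM 6-alpha-fluorotestosterone, 1.5 nM norgestrel present), transcripts quantified by RT-PCR and capillary electrophoresis fluorescence.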

[11] = target: zebrafish Estrogen Receptor (ER1), esr1 (gene 259252) (UniProt P57717); experiment: ATG_zfER1_XSP2: Attagene TRANS-FACTORIAL Multi-Species (XSP2) HepG2 Assay for zebrafish Estrogen Receptor (ER1) (AID 2283816)
How it was run: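 After 24 h compound exposure, RNA from transfected HepG2 cells was reverse-transcribed and reporter transcripts resolved by capillary electrophoresis. The TRANS format reads exogenous zebrafish ER1-Gal4 chimera activity on GAL4-UAS elements; gain of signal against DMSO.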

[12] = target: chicken Estrogen Receptor (ERa), ESR1 (gene 396099) (UniProt P06212); experiment: ATG_chERa_XSP2: Attagene TRANS-FACTORIAL Multi-Species (XSP2) HepG2 Assay for chicken Estrogen Receptor (ERa) (AID 2283817);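 note: actives raise reporter signal above DMSO so AC50 reflects ER activation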
How it was run: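 Readout: fluorescent reporter-transcript fragments resolved by capillary electrophoresis after RT-PCR and HpaI cut. Chicken ERa-Gal4 fusion in transiently transfected HepG2, dosed for 24 h; activity taken as increase over DMSO baseline.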

[13] = tested on: frog Estrogen Receptor (ER), gene 398734; experiment: ATG_frER1_XSP2: Attagene TRANS-FACTORIAL Multi-Species (XSP2) HepG2 Assay for frog Estrogen Receptor (ER) (AID 2283821);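 note: hits raise reporter mRNA above DMSO baseline so potency means agonist or activator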
How it was run: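 Reporter mRNA induction, detected as fluorescence after RT-PCR and capillary electrophoresis, is the endpoint; activity is fitted upward against DMSO. Cells are human liver HepG2 carrying transfected NR-Gal4 chimeras with GAL4-UAS-driven reporters, harvested 24 h post-dosing.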

[14] = ATG_M_19_XSP2: Attagene TRANS-FACTORIAL Multi-Species (XSP2) HepG2 Assay for M32 Transcription Factor (Internal Marker) (AID 2283822)
How it was run: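 Internal background marker in a multi-species nuclear receptor TRANS panel: transfected HepG2 cells exposed 24 h, with 3 nM 6-alpha-fluorotestosterone and 1.5 nM norgestrel present. Readout is RT-PCR of reporter transcripts resolved by capillary electrophoresis, gain-of-signal versus DMSO.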

[15] = tested on: zebrafish Estrogen Receptor (ER2b), gene 317733; experiment: ATG_zfER2b_XSP2: Attagene TRANS-FACTORIAL Multi-Species (XSP2) HepG2 Assay for zebrafish Estrogen Receptor (ER2b) (AID 2283823);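 note: fitted upward as reporter gain over DMSO so potency reflects activation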
How it was run: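 Transfect HepG2 with GAL4-UAS reporter constructs; dose chemicals, 24 h; isolate RNA, RT-PCR, FAM-label, HpaI digest; capillary electrophoresis. Gain-of-signal vs DMSO.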

[16] = ATG_M_32_XSP2: Attagene TRANS-FACTORIAL Multi-Species (XSP2) HepG2 Assay for M19 Transcription Factor (Internal Marker) (AID 2283826)
How it was run: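 Read-out: fluorescent reporter mRNA fragments resolved by capillary electrophoresis after RT-PCR, gain-of-signal versus DMSO baseline. Cells were human HepG2 carrying transfected multi-reporter units, exposed 24 h. Medium contained 3 nM 6-alpha-fluorotestosterone plus 1.5 nM norgestrel.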

[17] = ATG_M_06_XSP2: Attagene TRANS-FACTORIAL Multi-Species (XSP2) HepG2 Assay for M06 Transcription Factor (Internal Marker) (AID 2283811);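 note: hits are increases in signal above the DMSO baseline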
How it was run: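 Readout: fluorescent reporter-mRNA peaks by capillary electrophoresis after RT-PCR and HpaI digest, scored upward relative to DMSO. Transfected HepG2, 24 h chemical exposure, with 3 nM 6-alpha-fluorotestosterone and 1.5 nM norgestrel added.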

[18] = tested on: zebrafish Androgen Receptor (AR), gene 100005148; experiment: ATG_zfAR_XSP2: Attagene TRANS-FACTORIAL Multi-Species (XSP2) HepG2 Assay for zebrafish Androgen Receptor (AR) (AID 2283825);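 note: hits raise reporter mRNA above DMSO so AC50 reflects agonist-type gain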
How it was run: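 After 24 h compound exposure in medium with 3 nM 6-alpha-fluorotestosterone plus 1.5 nM norgestrel, HepG2 cells carrying zebrafish AR–GAL4 reporter constructs were assessed for reporter mRNA gain by RT-PCR and capillary electrophoresis.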

[19] = tested on: turtle Androgen Receptor (AR), gene 101947425; experiment: ATG_trAR_XSP2: Attagene TRANS-FACTORIAL Multi-Species (XSP2) HepG2 Assay for turtle Androgen Receptor (AR) (AID 2283815)
How it was run: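 Reporter transcripts were quantified via RT-PCR and capillary electrophoresis and fitted upward against DMSO. Transiently transfected human HepG2 cells carrying NR-Gal4 chimeras were exposed 24 h, with 3 nM 6-alpha-fluorotestosterone plus 1.5 nM norgestrel added.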

Measured: AC50

GAL4 Transcription Factor (Internal Marker), GAL4 (gene 855828), sequence (P04386 whole entry, looked up, the tested form may be a part): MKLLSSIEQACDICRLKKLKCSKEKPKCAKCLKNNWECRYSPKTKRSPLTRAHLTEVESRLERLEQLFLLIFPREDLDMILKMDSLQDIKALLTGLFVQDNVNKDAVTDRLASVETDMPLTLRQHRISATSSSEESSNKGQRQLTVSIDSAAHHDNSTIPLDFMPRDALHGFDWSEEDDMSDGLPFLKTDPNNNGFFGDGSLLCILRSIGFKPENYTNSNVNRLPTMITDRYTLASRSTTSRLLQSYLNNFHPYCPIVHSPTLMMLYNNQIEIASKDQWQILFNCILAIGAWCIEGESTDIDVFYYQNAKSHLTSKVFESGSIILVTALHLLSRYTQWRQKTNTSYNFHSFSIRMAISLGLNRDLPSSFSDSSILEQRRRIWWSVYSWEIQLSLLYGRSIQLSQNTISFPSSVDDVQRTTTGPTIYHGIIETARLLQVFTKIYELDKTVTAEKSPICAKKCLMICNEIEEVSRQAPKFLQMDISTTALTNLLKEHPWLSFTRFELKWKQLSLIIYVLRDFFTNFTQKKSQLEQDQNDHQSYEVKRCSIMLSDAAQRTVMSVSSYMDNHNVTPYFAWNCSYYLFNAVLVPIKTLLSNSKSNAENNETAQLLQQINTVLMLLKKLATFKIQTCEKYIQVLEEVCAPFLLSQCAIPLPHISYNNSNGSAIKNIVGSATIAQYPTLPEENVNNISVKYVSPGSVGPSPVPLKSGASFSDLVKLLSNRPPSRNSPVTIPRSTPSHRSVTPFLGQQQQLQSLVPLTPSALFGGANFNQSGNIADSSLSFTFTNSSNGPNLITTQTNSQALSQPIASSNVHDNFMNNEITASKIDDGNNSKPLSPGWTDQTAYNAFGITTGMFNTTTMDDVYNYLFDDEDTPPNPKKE
human Thyroid hormone Receptor beta (TRb), THRB (gene 7068), sequence (P10828 whole entry, looked up, the tested form may be a part): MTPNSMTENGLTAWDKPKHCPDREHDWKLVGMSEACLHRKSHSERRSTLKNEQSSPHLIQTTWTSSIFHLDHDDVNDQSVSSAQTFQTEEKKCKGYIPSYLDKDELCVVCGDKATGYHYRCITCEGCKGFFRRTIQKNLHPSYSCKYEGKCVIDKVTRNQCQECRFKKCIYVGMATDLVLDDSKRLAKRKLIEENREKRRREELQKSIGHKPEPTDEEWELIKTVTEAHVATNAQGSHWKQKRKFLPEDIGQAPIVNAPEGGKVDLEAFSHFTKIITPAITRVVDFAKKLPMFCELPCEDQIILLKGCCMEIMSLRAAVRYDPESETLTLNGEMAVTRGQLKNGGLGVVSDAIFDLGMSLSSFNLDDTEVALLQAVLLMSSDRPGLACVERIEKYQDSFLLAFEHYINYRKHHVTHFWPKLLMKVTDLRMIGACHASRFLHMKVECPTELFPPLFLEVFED
zebrafish Estrogen Receptor (ER1), esr1 (gene 259252), sequence (P57717 whole entry, looked up, the tested form may be a part): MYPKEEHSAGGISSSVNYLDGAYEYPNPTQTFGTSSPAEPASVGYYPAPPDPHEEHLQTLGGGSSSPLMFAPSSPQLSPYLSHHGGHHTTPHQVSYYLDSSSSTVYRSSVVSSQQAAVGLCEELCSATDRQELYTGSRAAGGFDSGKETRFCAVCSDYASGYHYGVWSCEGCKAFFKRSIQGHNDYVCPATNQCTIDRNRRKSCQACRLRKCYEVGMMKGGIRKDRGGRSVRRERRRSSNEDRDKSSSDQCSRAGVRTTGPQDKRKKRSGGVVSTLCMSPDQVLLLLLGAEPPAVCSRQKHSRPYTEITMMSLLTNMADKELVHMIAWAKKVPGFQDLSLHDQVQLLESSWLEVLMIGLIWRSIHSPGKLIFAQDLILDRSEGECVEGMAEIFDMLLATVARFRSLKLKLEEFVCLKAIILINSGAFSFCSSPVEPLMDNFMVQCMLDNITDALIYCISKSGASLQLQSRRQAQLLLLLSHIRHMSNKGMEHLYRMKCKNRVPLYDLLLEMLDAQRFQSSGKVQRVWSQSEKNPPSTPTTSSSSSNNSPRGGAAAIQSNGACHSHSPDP
chicken Estrogen Receptor (ERa), ESR1 (gene 396099), sequence (P06212 whole entry, looked up, the tested form may be a part): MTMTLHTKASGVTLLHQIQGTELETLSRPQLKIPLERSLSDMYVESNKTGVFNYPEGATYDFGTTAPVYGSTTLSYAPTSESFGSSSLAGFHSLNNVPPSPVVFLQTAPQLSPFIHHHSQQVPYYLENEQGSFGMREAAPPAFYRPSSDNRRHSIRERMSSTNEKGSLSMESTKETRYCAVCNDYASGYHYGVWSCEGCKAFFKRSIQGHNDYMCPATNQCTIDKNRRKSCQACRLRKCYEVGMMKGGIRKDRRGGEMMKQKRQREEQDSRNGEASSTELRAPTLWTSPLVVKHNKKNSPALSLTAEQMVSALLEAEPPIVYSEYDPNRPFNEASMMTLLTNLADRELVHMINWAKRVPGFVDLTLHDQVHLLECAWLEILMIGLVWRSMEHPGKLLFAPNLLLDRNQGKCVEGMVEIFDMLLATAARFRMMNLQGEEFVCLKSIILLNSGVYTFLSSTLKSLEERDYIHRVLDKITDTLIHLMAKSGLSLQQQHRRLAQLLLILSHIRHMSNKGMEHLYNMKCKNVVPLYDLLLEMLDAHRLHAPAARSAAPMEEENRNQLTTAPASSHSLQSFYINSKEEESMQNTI
zebrafish Thyroid Hormone Receptor beta (TRb), thrb (gene 30607), sequence (Q9PVE4 whole entry, looked up, the tested form may be a part): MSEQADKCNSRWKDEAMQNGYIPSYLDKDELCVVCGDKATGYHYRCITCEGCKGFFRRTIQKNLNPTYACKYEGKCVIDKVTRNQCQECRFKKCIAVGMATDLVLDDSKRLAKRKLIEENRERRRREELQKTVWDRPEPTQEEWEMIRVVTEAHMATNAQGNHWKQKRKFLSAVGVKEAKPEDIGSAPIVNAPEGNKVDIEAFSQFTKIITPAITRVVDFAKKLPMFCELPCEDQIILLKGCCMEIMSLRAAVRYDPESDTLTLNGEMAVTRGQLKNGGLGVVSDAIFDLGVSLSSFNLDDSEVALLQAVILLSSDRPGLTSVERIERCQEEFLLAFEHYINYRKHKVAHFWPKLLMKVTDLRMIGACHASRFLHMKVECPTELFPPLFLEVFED
Estrogen receptor beta (Homo sapiens), sequence (Q92731 whole entry, looked up, the tested form may be a part): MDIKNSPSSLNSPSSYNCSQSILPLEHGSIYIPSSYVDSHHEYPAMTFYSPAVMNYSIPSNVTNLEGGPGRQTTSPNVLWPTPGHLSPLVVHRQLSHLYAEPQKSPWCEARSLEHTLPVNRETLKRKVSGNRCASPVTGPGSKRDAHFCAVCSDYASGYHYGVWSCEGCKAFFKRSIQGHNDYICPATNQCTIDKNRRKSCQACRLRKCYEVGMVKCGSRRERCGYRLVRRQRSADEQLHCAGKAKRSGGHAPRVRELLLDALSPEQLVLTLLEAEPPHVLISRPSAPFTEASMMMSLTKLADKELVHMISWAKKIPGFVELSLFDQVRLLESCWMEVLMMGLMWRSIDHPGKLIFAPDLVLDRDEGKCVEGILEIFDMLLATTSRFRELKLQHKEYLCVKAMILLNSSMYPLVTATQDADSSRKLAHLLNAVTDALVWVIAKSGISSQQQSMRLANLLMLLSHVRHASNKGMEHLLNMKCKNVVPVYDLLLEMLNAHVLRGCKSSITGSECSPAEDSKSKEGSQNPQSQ
frog Thyroid hormone Receptor alpha (TRa), thra-a (gene 397942), sequence (P15204 whole entry, looked up, the tested form may be a part): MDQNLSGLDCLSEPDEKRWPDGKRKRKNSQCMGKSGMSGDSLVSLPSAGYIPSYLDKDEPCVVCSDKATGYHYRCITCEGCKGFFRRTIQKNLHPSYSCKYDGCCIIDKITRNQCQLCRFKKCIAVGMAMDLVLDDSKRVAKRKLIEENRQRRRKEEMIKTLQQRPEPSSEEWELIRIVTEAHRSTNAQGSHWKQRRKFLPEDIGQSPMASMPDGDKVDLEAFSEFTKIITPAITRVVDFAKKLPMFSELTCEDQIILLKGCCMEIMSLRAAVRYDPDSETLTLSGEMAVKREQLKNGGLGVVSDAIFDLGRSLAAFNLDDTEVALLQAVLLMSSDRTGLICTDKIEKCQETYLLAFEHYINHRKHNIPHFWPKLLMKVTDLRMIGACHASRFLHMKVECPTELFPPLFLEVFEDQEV
human Thyroid hormone Receptor alpha (TRa), THRA (gene 7067), sequence (P10827 whole entry, looked up, the tested form may be a part): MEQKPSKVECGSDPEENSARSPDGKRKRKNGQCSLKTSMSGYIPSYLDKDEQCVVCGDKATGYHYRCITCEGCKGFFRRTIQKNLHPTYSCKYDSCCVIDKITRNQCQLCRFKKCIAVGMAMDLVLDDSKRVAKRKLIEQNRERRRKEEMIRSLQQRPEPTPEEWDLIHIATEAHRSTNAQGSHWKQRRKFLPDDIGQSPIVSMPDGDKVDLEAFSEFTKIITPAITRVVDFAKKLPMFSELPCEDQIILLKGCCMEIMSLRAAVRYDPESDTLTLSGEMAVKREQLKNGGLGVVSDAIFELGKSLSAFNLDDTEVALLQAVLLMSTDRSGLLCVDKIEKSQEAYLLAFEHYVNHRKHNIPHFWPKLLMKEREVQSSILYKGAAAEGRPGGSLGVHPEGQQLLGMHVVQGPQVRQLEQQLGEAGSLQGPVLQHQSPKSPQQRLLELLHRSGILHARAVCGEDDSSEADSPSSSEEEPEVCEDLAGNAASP
zebrafish Thyroid Hormone Receptor alpha (TRa), thraa (gene 30670), sequence (Q98867 whole entry, looked up, the tested form may be a part): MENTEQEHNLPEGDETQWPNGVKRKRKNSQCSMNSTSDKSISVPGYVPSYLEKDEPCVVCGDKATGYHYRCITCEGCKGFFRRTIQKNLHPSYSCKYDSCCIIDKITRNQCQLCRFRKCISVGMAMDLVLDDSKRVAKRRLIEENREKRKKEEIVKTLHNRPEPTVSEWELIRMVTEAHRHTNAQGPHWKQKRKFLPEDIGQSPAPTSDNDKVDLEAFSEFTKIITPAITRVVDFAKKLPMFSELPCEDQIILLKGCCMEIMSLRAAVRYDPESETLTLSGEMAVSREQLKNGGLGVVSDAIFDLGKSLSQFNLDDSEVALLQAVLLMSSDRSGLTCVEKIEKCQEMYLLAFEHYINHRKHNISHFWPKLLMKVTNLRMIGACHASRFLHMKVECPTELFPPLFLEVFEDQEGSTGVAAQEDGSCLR

CC1(C)CCC(=Cc2ccc(Cl)cc2)C1(O)Cn1cncn1 (stereo not drawn)
inactive: [1] | [2] | [3] | [4] | [5] | [6] | [7] | [8] | [9] | [10] | [11] | [13] | [14] | [16]
active: [12] 27.6 µM | [15] 115 µM

CC(C)NC(=O)N1CC(=O)N(c2cc(Cl)cc(Cl)c2)C1=O
inactive: [1] | [3] | [5] | [6] | [7] | [17] | [8] | [10] | [11] | [12] | [13] | [14] | [15] | [18] | [16]

COP(=S)(OC)SCn1nnc2ccccc2c1=O
inactive: [17] | [8] | [9] | [10] | [11] | [12] | [15]
active: [8] 16.4 µM | [12] 21.7 µM | [13] 29.1 µM and 5.67 µM | [15] 132 µM

CC1(C)C(C=C(Cl)Cl)C1C(=O)OC(C#N)c1cccc(Oc2ccccc2)c1 (stereo not drawn)
inactive: [3] | [5] | [6] | [17] | [9] | [19] | [16]
active: [8] 18 µM | [12] 22.8 µM | [13] 21.1 µM | [15] 100 µM
